Consider 7 sequences from paper PMC4081100, “A DNA-binding-site landscape and regulatory network analysis for NAC transcription factors in Arabidopsis thaliana”.

Assay in all cases: universal protein binding microarray (PBM); transcription factors of Arabidopsis thaliana; high values mean tight binding
Settings in all cases: protein: recombinant; tags: GST; chain copies: 2; dsDNA, one strand shown

One assay concerns the target T1, GST-ANAC092(1-176) (Arabidopsis thaliana, UniProt Q9FKA0 1-176).
T1 sequence: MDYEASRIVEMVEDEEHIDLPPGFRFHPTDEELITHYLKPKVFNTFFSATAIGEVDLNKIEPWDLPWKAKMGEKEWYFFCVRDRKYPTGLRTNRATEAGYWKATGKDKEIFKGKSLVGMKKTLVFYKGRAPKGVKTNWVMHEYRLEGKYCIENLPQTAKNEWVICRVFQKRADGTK
The essentials: (§1)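 GST-tagged NAC-domain, full-length or DNA-binding-domain proteins were induced in cells, with zinc acetate added for zinc-finger proteins. They were purified on glutathione–Sepharose 4B and quantified by A280 or anti-GST western blot. Each was applied at 200 to 500 nM final, in duplicate, to custom all-10-mer Agilent 4 × 180K arrays made double-stranded by primer extension, with gapped and ungapped 8-mers scored. Binding is the normalised enrichment score (E-score).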

The next assay deals with GST-NTL6(1-168) (Arabidopsis thaliana, UniProt Q9SCK6 1-168). The gist of the method:
as §1

A further assay concerns the target T2, GST-ANAC019 NAC domain (Arabidopsis thaliana, UniProt Q9C932 14-162).
T2 sequence: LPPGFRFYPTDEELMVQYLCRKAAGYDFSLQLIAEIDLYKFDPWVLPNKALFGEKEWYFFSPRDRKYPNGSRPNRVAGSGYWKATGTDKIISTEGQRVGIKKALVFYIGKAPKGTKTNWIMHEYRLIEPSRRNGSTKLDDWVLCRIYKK
The essentials:
as §1

The target in another assay is T3, GST-ANAC055(1-171) (Arabidopsis thaliana, UniProt Q9LDY8 1-171).
T3 sequence: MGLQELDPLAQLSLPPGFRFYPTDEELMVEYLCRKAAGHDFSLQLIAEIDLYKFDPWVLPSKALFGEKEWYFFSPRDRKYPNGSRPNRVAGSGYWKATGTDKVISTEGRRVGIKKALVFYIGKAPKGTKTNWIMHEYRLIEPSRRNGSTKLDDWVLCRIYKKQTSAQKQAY
The gist of the method:
as §1

Another assay has as its target T4, GST-ATAF1 NAC domain (Arabidopsis thaliana, UniProt Q39013 7-158).
T4 sequence: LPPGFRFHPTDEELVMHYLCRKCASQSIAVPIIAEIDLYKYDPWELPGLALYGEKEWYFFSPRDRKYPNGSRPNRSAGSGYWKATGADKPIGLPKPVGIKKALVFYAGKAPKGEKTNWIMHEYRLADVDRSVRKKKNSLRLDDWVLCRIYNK
The gist of the method: as §1

The target of assay [1] is T5, GST-ANAC092(1-285) full length (Arabidopsis thaliana, UniProt Q9FKA0 1-285).
T5 sequence: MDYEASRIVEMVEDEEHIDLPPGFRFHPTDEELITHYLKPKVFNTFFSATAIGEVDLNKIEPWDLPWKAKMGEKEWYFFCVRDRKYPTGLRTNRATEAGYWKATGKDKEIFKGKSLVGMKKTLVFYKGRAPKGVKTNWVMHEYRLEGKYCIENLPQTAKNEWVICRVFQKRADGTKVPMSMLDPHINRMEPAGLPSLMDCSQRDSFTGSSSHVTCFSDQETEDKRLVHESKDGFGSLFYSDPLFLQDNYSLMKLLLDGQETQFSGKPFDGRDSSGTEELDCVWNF
The gist of the method: as §1

Another assay has as its target T6, GST-NAP(1-166) (Arabidopsis thaliana, UniProt O49255 1-166).
T6 sequence: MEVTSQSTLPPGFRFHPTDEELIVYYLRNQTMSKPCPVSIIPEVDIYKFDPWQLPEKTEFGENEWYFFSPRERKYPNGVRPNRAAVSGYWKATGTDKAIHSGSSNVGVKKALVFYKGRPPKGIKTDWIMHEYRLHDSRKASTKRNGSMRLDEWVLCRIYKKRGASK
The essentials:
as §1

In a further assay the target is T7, GST-NST2(1-184) (Arabidopsis thaliana, UniProt Q9M274 1-184).
T7 sequence: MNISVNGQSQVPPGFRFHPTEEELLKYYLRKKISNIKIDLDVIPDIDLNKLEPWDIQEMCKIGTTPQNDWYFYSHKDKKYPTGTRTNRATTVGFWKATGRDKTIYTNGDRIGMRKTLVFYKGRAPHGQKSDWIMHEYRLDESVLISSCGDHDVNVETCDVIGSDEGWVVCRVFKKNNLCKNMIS
The essentials: as §1

A further assay has as its target T8, GST-NTL8 NAC domain (Arabidopsis thaliana, UniProt Q9XIN7 14-156).
T8 sequence: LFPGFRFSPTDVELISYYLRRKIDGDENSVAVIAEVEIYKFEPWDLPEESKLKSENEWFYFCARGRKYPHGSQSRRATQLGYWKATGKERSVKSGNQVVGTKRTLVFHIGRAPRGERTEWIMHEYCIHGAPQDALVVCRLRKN
The essentials: as §1

The target in a further assay is T9, GST-SND1(1-203) (Arabidopsis thaliana, UniProt Q9LPI7 1-203).
T9 sequence: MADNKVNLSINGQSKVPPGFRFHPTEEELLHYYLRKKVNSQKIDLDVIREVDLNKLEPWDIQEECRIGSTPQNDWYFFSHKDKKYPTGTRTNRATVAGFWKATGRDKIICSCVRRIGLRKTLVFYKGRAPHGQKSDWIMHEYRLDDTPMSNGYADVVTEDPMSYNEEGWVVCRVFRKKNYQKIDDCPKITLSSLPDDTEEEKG
The gist of the method: as §1

The next assay has as its target T10, GST-VND3 NAC domain (Arabidopsis thaliana, UniProt Q9FH59 12-162).
T10 sequence: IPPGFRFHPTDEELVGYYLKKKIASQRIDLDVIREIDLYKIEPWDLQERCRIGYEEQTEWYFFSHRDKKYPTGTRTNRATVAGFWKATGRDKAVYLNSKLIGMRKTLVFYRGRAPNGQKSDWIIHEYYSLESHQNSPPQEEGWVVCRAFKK
The gist of the method: as §1

The next assay deals with T11, GST-VND7 NAC domain (Arabidopsis thaliana, UniProt Q9C8W9 9-158).
T11 sequence: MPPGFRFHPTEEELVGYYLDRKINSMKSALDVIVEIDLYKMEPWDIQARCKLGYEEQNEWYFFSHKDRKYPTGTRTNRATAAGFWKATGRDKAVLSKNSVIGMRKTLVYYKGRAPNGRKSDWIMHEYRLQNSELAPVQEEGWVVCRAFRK
The essentials: as §1

GST-NTL6(1-168), sequence (Q9SCK6 1-168): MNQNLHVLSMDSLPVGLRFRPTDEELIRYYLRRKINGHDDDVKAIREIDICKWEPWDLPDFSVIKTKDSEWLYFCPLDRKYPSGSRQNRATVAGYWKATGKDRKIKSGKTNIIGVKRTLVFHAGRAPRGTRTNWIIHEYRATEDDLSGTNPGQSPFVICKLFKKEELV

Consider CACGGCAA, for which the binding signal with GST-ANAC092(1-176) is 0.457 E-score; with GST-NTL6(1-168), 0.0683 E-score; in the assay with GST-ANAC019 NAC domain, 0.471 E-score; with GST-ANAC055(1-171), 0.44 E-score; with GST-ATAF1 NAC domain, 0.364 E-score; in assay [1], 0.456 E-score. For the same sequence, the binding signal turned out to be 0.36 E-score with GST-NAP(1-166); 0.256 E-score with GST-NST2(1-184); 0.0895 E-score in the assay with GST-NTL8 NAC domain; 0.123 E-score with GST-SND1(1-203); 0.456 E-score with GST-VND3 NAC domain; 0.444 E-score with GST-VND7 NAC domain.
In the case of GTTACTTA, the binding signal in the assay with GST-ANAC092(1-176) stood at 0.306 E-score; in the assay with GST-NTL6(1-168), 0.461 E-score; with GST-ANAC019 NAC domain, 0.0988 E-score; with GST-ANAC055(1-171), 0.117 E-score; in the assay with GST-ATAF1 NAC domain, 0.256 E-score; in assay [1], 0.374 E-score. In addition, the binding signal in the assay with GST-NAP(1-166) was 0.113 E-score; with GST-NST2(1-184), 0.25 E-score; with GST-NTL8 NAC domain it was 0.286 E-score; with GST-SND1(1-203), 0.41 E-score; with GST-VND3 NAC domain it was 0.263 E-score; with GST-VND7 NAC domain it was 0.248 E-score.
For the sequence AAGGTAAC, the binding signal is 0.233 E-score with GST-ANAC092(1-176); 0.309 E-score with GST-NTL6(1-168); 0.141 E-score with GST-ANAC019 NAC domain; 0.185 E-score with GST-ANAC055(1-171); 0.142 E-score in the assay with GST-ATAF1 NAC domain; 0.285 E-score in assay [1]. For the same sequence, the binding signal in the assay with GST-NAP(1-166) was 0.151 E-score; with GST-NST2(1-184), 0.232 E-score; in the assay with GST-NTL8 NAC domain, 0.441 E-score; in the assay with GST-SND1(1-203), 0.188 E-score; in the assay with GST-VND3 NAC domain, 0.154 E-score; in the assay with GST-VND7 NAC domain, 0.194 E-score.
For the sequence AAGTTACC, the binding signal with GST-ANAC092(1-176) was determined as 0.365 E-score; with GST-NTL6(1-168), 0.308 E-score; in the assay with GST-ANAC019 NAC domain, 0.155 E-score; with GST-ANAC055(1-171), 0.0803 E-score; in the assay with GST-ATAF1 NAC domain, 0.142 E-score; in assay [1], 0.417 E-score. The binding signal in the assay with GST-NAP(1-166) was found to be 0.114 E-score; in the assay with GST-NST2(1-184), 0.288 E-score; in the assay with GST-NTL8 NAC domain, 0.376 E-score; with GST-SND1(1-203), 0.37 E-score; with GST-VND3 NAC domain, 0.146 E-score; in the assay with GST-VND7 NAC domain, 0.0773 E-score.
Regarding AAGTAAAG, the binding signal with GST-ANAC092(1-176) was determined as 0.275 E-score; in the assay with GST-NTL6(1-168), 0.432 E-score; in the assay with GST-ANAC019 NAC domain, 0.107 E-score; with GST-ANAC055(1-171) it was 0.168 E-score; with GST-ATAF1 NAC domain, 0.189 E-score; in assay [1] it was 0.32 E-score. The binding signal in the assay with GST-NAP(1-166) stood at 0.0549 E-score; with GST-NST2(1-184), 0.265 E-score; with GST-NTL8 NAC domain, 0.27 E-score; with GST-SND1(1-203) it was 0.328 E-score; with GST-VND3 NAC domain, 0.175 E-score; with GST-VND7 NAC domain, 0.181 E-score.
With AATTCCGT, the binding signal with GST-ANAC092(1-176) was determined as 0.274 E-score; with GST-NTL6(1-168), 0.169 E-score; with GST-ANAC019 NAC domain, 0.456 E-score; with GST-ANAC055(1-171) it was 0.429 E-score; with GST-ATAF1 NAC domain it was 0.358 E-score; in [1], 0.247 E-score. The binding signal in the assay with GST-NAP(1-166) worked out at 0.379 E-score; with GST-NST2(1-184), 0.179 E-score; with GST-NTL8 NAC domain, 0.105 E-score; in the assay with GST-SND1(1-203), 0.122 E-score; with GST-VND3 NAC domain, 0.414 E-score; in the assay with GST-VND7 NAC domain it was 0.382 E-score.
Consider AACGTAAT, for which the binding signal with GST-ANAC092(1-176) turned out to be 0.293 E-score; with GST-NTL6(1-168), 0.183 E-score; with GST-ANAC019 NAC domain, 0.266 E-score; with GST-ANAC055(1-171), 0.32 E-score; in the assay with GST-ATAF1 NAC domain it was 0.359 E-score; in assay [1], 0.357 E-score. Besides, the binding signal with GST-NAP(1-166) stood at 0.286 E-score; in the assay with GST-NST2(1-184) it was 0.309 E-score; with GST-NTL8 NAC domain it was 0.114 E-score; with GST-SND1(1-203), 0.449 E-score; with GST-VND3 NAC domain, 0.359 E-score; in the assay with GST-VND7 NAC domain it was 0.274 E-score.
